The record followed here is ChEMBL document CHEMBL1157539, “Thousands of chemical starting points for antimalarial lead identification” (Nature, 2010).

Each structure is given as a SMILES string.

Holding throughout (type): functional
Assay [1] concerns Plasmodium falciparum. The assay is described as follows: GSK_TCMDC: Inhibition of Plasmodium falciparum 3D7 in whole red blood cells, using parasite LDH activity as an index of growth. Test compounds present at 2uM.
The test system of assay [2] is Plasmodium falciparum. The assay is described as follows: GSK_TCMDC: Inhibition of Plasmodium falciparum Dd2 in whole red blood cells, using parasite LDH activity as an index of growth. Test compounds present at 2uM.
The subject of the next assay is HepG2. In words: GSK_TCMDC: Percent inhibition of human HepG2 cell line. Test compounds present at 10uM.

`CCN1CCC(NCc2ccc(-c3ccc(Cl)cc3)cc2)CC1`: the Inhibition (as a rule, the percentage by which the read-out fell short of the control) was 100% with Plasmodium falciparum [1], 33% in the assay on Plasmodium falciparum [2] and 25% in the assay with HepG2.

Regarding `O=C(Nc1ccc(Cl)cc1)c1ccc(CN2CCCN(Cc3ccccc3)CC2)cc1.O=C(O)C(F)(F)F`, the Inhibition came to 96% in the assay on Plasmodium falciparum [1], 2% in the assay on Plasmodium falciparum [2] and 46% in the assay with HepG2.

Take `NC(=S)Cc1ccc2c(c1)OCO2`: the Inhibition in the assay on Plasmodium falciparum [1] was found to be 96%; with Plasmodium falciparum [2], 0%; in the assay on HepG2, 43%.

For `Nc1ncc(OC2CCCCC2)c(N)n1`, the Inhibition in the assay on Plasmodium falciparum [1] came to 94%; in the assay with Plasmodium falciparum [2] it was 0%; with HepG2, 0%.

Consider `O=C(Nc1cccc(CN2CCN(C(=O)c3cccc(F)c3)CC2)c1)c1ccco1.O=C(O)C(F)(F)F`, for which the figures for the Inhibition in the assay on Plasmodium falciparum [1], in the assay on Plasmodium falciparum [2] and in the assay on HepG2 were 88%, 55% and 7%, respectively.

For `CCOc1cc(C(=O)NCCCN2CCN(c3cccc(Cl)c3)CC2)ccc1-c1nc2cc(Cl)c(F)cc2[nH]1`, the results for the Inhibition with Plasmodium falciparum [1], with Plasmodium falciparum [2] and with HepG2 were 96%, 19% and 16%, respectively.

For the molecule `CC(C)c1ccc(-c2noc(SCC(=O)N3CCCCC3C)n2)cc1` (stereo not drawn), the Inhibition with Plasmodium falciparum [1] is reported as 92%; in the assay on Plasmodium falciparum [2], 92%; in the assay on HepG2, 21%.

As to `COc1ccc2[nH]c(C)cc(=NN=Cc3ccc(F)cc3)c2c1`, the Inhibition in the assay with Plasmodium falciparum [1] was 100%; in the assay with Plasmodium falciparum [2], 99%; in the assay on HepG2 it was 5%.

`CC1CCCN(Cc2c(O)ccc3c(O)c(-c4nc5ccccc5s4)c(=N)oc23)C1` (stereo not drawn): the Inhibition in the assay with Plasmodium falciparum [1] was 100%; in the assay with Plasmodium falciparum [2], 99%; in the assay with HepG2, 20%.

As for `CNC(=O)COc1ccc(Nc2nnc(-c3ccc(C)c(S(=O)(=O)NCC4CCCO4)c3)c3ccccc23)cc1` (stereo not drawn), the Inhibition in the assay with Plasmodium falciparum [1] is recorded as 90%; in the assay on Plasmodium falciparum [2] it was 68%; in the assay with HepG2 it was 0%.

Take `O=C(/C=C/c1ccc(Cl)c(Cl)c1)N1CCC(CCN2CCc3[nH]c4ccccc4c3C2)CC1.O=C(O)C(F)(F)F`: the Inhibition with Plasmodium falciparum [1] is recorded as 96%; in the assay with Plasmodium falciparum [2], 0%; in the assay with HepG2, 22%.

Regarding `CSc1sc(NC(=O)Nc2cccc(C(F)(F)F)c2)cc1C#N`, the results for the Inhibition in the assay on Plasmodium falciparum [1], in the assay with Plasmodium falciparum [2] and in the assay with HepG2 were 99%, 46% and 27%, respectively.

For `CC(C(=O)NC1CCN(c2ccnc(Nc3ccc(F)cc3)n2)C1)c1ccc(Cl)cc1` (stereo not drawn), the Inhibition was determined as 95% with Plasmodium falciparum [1], 90% with Plasmodium falciparum [2] and 17% in the assay on HepG2.

Turning to `O=C(Nc1ccncc1)c1cc(C(=O)Nc2ccncc2)cc([N+](=O)[O-])c1`, the Inhibition in the assay with Plasmodium falciparum [1] amounted to 100%; with Plasmodium falciparum [2] it was 50%; in the assay on HepG2, 1%.

Take `Cl.O=C(Nc1ccc(NC2=NCCN2)cc1)Nc1ccc(NC2=NCCN2)cc1`: the Inhibition in the assay on Plasmodium falciparum [1] is recorded as 88%; with Plasmodium falciparum [2], 72%; in the assay on HepG2, 0%.

In the case of `Cn1c(Nc2cc(C(C)(C)C)on2)nc2cc(Nc3ccnc(Nc4cccc(CS(C)(=O)=O)c4)n3)ccc21`, the Inhibition in the assay with Plasmodium falciparum [1] came out at 99%; in the assay on Plasmodium falciparum [2], 94%; with HepG2, 63%.

Regarding `C=Cc1cc(NC(=O)N2CCc3cc(OC)c(C(F)(F)F)cc32)cc(-c2cccnc2)c1`, the Inhibition with Plasmodium falciparum [1] worked out at 92%; with Plasmodium falciparum [2], 20%; in the assay on HepG2 it was 7%.

On to `COc1ccc(NC(=O)Nc2cc(C)nc3ccccc23)cc1Cl`, for which the Inhibition is 100% in the assay on Plasmodium falciparum [1], 49% in the assay on Plasmodium falciparum [2] and 4% in the assay with HepG2.

As for `CC(C)[C@H](NC(=O)c1ccc(O)c(-c2ccc(Cl)c(Cl)c2)c1)C(=O)NC1CCCCCC1`, the Inhibition worked out at 99% in the assay with Plasmodium falciparum [1], 99% in the assay with Plasmodium falciparum [2] and 0% in the assay with HepG2.

For the molecule `Cc1cc(N[C@@H](CC(C)C)C(=O)NC2CCCC2)nc(NCc2ccccc2C)n1.O=C(O)C(F)(F)F`, the figures for the Inhibition with Plasmodium falciparum [1], with Plasmodium falciparum [2] and in the assay with HepG2 were 98%, 44% and 2%, respectively.

Take `Clc1ccc(-c2cc(-c3csc(Nc4ccncc4)n3)on2)cc1`: the Inhibition in the assay on Plasmodium falciparum [1] was found to be 100%; in the assay with Plasmodium falciparum [2], 99%; in the assay on HepG2, 1%.

`Cc1nc(N)nc(N)c1OCc1cccc2ccccc12.Cl`: the Inhibition worked out at 96% in the assay on Plasmodium falciparum [1], 11% in the assay with Plasmodium falciparum [2] and 63% in the assay with HepG2.

`O=C(NCCCCN1CC=C(c2ccc3c(c2OCC2CC2)CCCC3)CC1)c1ccc(-c2ccc(C(F)(F)F)cc2)cc1`: the Inhibition in the assay with Plasmodium falciparum [1] was 93%; with Plasmodium falciparum [2], 60%; in the assay on HepG2, 25%.

`Cc1c(C)n(Cc2ccccc2)c2ncnc(OC3CCN(CC(=O)NCC4CC4)CC3)c12`: the Inhibition in the assay on Plasmodium falciparum [1] turned out to be 92%; in the assay on Plasmodium falciparum [2], 79%; in the assay with HepG2, 17%.

Regarding `CN1CCN(Cc2ccc(-c3ccc4c(Nc5ccc(Oc6ccccn6)cc5)ccnc4c3)o2)CC1`, the Inhibition is 100% in the assay on Plasmodium falciparum [1], 99% with Plasmodium falciparum [2] and 13% with HepG2.

With `CN(C)CCOc1ccc(N2CCN(CCCCNC(=O)c3ccc(NC(=O)c4ccc(Cl)cc4)cc3)CC2)cc1`, the Inhibition in the assay with Plasmodium falciparum [1] is listed as 99%; in the assay with Plasmodium falciparum [2], 98%; in the assay on HepG2 it was 13%.

`CCN1CCN(CCNc2c3ccccc3nc3ccccc23)CC1.Cl`: the Inhibition in the assay on Plasmodium falciparum [1] was found to be 93%; with Plasmodium falciparum [2] it was 8%; with HepG2, 45%.

As to `COc1ccc2ncc(F)c([C@@H](O)CN3CCC(NCc4cc5c(cn4)OCCO5)CC3)c2c1.Cl`, the values for the Inhibition with Plasmodium falciparum [1], in the assay with Plasmodium falciparum [2] and in the assay with HepG2 were 100%, 98% and 0%, respectively.

`CC(C)c1ccc(NC(=O)NCCCC2CCCN(CCCCCNC(=O)/C=C/c3ccc(Cl)c(Cl)c3)C2)cc1` (stereo not drawn): the Inhibition came to 90% in the assay with Plasmodium falciparum [1], 42% in the assay with Plasmodium falciparum [2] and 25% in the assay on HepG2.

On to `CS(=O)(=O)O.FC(F)(F)COc1c(CCNCCCCNCCc2ccc3ccccc3c2OCC(F)(F)F)ccc2ccccc12`, for which the figures for the Inhibition in the assay on Plasmodium falciparum [1], in the assay with Plasmodium falciparum [2] and in the assay on HepG2 were 100%, 97% and 99%, respectively.

In the case of `N#Cc1cccc(Nc2cc(C(F)(F)F)nc(Nc3ccccc3)n2)c1.O=C(O)C(F)(F)F`, the Inhibition in the assay with Plasmodium falciparum [1] came out at 92%; in the assay on Plasmodium falciparum [2], 17%; in the assay on HepG2 it was 7%.
